# Data published in the supplement of paper PMC6992640.
# Test system: WHIM30 (cells of a triple-negative basal-like breast cancer xenograft)
# Assay: cell viability of combination (% of vehicle); higher = less cytotoxic
# Settings: 1 µM; 72 h; partner dose: 10 nM
# Method: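 PDX cells were treated for 72 h with each drug at 1 µM plus carfilzomib (10 nM; 100 nM for WHIM2). Luciferase viability is expressed as percent of vehicle.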
row,SMILES,cell viability of combination
1,CCCCCCCCOc1ccccc1C(=O)Nc1ccc(C(=O)OCC[N+](C)(CC)CC)cc1.[Br-] [Otilonium Bromide] + CC(C)C[C@H](NC(=O)[C@H](CCc1ccccc1)NC(=O)CN1CCOCC1)C(=O)N[C@@H](Cc1ccccc1)C(=O)N[C@@H](CC(C)C)C(=O)[C@@]1(C)CO1 [Carfilzomib],17.7
2,COc1ccccc1OCCNCC(O)COc1cccc2[nH]c3ccccc3c12 (stereo not given) [Carvedilol] + CC(C)C[C@H](NC(=O)[C@H](CCc1ccccc1)NC(=O)CN1CCOCC1)C(=O)N[C@@H](Cc1ccccc1)C(=O)N[C@@H](CC(C)C)C(=O)[C@@]1(C)CO1 [Carfilzomib],20.7
3,C#Cc1cccc(Nc2ncnc3cc(OCCOC)c(OCCOC)cc23)c1 [Erlotinib] + CC(C)C[C@H](NC(=O)[C@H](CCc1ccccc1)NC(=O)CN1CCOCC1)C(=O)N[C@@H](Cc1ccccc1)C(=O)N[C@@H](CC(C)C)C(=O)[C@@]1(C)CO1 [Carfilzomib],27.4
4,COc1cc2ncnc(Nc3ccc(F)c(Cl)c3)c2cc1NC(=O)C=CCN1CCCCC1 + CC(C)C[C@H](NC(=O)[C@H](CCc1ccccc1)NC(=O)CN1CCOCC1)C(=O)N[C@@H](Cc1ccccc1)C(=O)N[C@@H](CC(C)C)C(=O)[C@@]1(C)CO1 [Carfilzomib],14.6
5,CCCCCCCCCCCCCCCCOP(=O)([O-])OCC[N+](C)(C)C [Miltefosine] + CC(C)C[C@H](NC(=O)[C@H](CCc1ccccc1)NC(=O)CN1CCOCC1)C(=O)N[C@@H](Cc1ccccc1)C(=O)N[C@@H](CC(C)C)C(=O)[C@@]1(C)CO1 [Carfilzomib],22.7
6,Clc1ccc(COC(Cn2ccnc2)c2ccc(Cl)cc2Cl)c(Cl)c1.O=[N+]([O-])O (stereo not given) [Miconazole Nitrate] + CC(C)C[C@H](NC(=O)[C@H](CCc1ccccc1)NC(=O)CN1CCOCC1)C(=O)N[C@@H](Cc1ccccc1)C(=O)N[C@@H](CC(C)C)C(=O)[C@@]1(C)CO1 [Carfilzomib],14
7,CC(O)C(=O)O.CCOc1ccc2nc3cc(N)ccc3c(N)c2c1.O [Ethacridine lactate monohydrate] + CC(C)C[C@H](NC(=O)[C@H](CCc1ccccc1)NC(=O)CN1CCOCC1)C(=O)N[C@@H](Cc1ccccc1)C(=O)N[C@@H](CC(C)C)C(=O)[C@@]1(C)CO1 [Carfilzomib],15.2
8,COc1cc2c(Oc3ccc(NC(=O)C4(C(=O)Nc5ccc(F)cc5)CC4)cc3F)ccnc2cc1OCCCN1CCOCC1 + CC(C)C[C@H](NC(=O)[C@H](CCc1ccccc1)NC(=O)CN1CCOCC1)C(=O)N[C@@H](Cc1ccccc1)C(=O)N[C@@H](CC(C)C)C(=O)[C@@]1(C)CO1 [Carfilzomib],22.4
9,CNCCC(Oc1cccc2ccccc12)c1cccs1.Cl (stereo not given) [Duloxetine HCl] + CC(C)C[C@H](NC(=O)[C@H](CCc1ccccc1)NC(=O)CN1CCOCC1)C(=O)N[C@@H](Cc1ccccc1)C(=O)N[C@@H](CC(C)C)C(=O)[C@@]1(C)CO1 [Carfilzomib],16.1
10,CCC(=C(c1ccccc1)c1ccc(OCCN(C)C)cc1)c1ccccc1.O=C(O)CC(O)(CC(=O)O)C(=O)O [Tamoxifen Citrate] + CC(C)C[C@H](NC(=O)[C@H](CCc1ccccc1)NC(=O)CN1CCOCC1)C(=O)N[C@@H](Cc1ccccc1)C(=O)N[C@@H](CC(C)C)C(=O)[C@@]1(C)CO1 [Carfilzomib],23.8
11,CN1CCN(CCOc2cc(OC3CCOCC3)c3c(Nc4c(Cl)ccc5c4OCO5)ncnc3c2)CC1 [Saracatinib (AZD0530)] + CC(C)C[C@H](NC(=O)[C@H](CCc1ccccc1)NC(=O)CN1CCOCC1)C(=O)N[C@@H](Cc1ccccc1)C(=O)N[C@@H](CC(C)C)C(=O)[C@@]1(C)CO1 [Carfilzomib],21.1
12,CC(C)N=c1cc2n(-c3ccc(Cl)cc3)c3ccccc3nc-2cc1Nc1ccc(Cl)cc1 [Clofazimine] + CC(C)C[C@H](NC(=O)[C@H](CCc1ccccc1)NC(=O)CN1CCOCC1)C(=O)N[C@@H](Cc1ccccc1)C(=O)N[C@@H](CC(C)C)C(=O)[C@@]1(C)CO1 [Carfilzomib],16.7
13,Cc1nc(Nc2ncc(C(=O)Nc3c(C)cccc3Cl)s2)cc(N2CCN(CCO)CC2)n1 + CC(C)C[C@H](NC(=O)[C@H](CCc1ccccc1)NC(=O)CN1CCOCC1)C(=O)N[C@@H](Cc1ccccc1)C(=O)N[C@@H](CC(C)C)C(=O)[C@@]1(C)CO1 [Carfilzomib],26.6
14,COc1cc2nccc(Oc3ccc(NC(=O)C4(C(=O)Nc5ccc(F)cc5)CC4)cc3)c2cc1OC.O=C(O)CC(O)C(=O)O [Cabozantinib malate (XL184)] + CC(C)C[C@H](NC(=O)[C@H](CCc1ccccc1)NC(=O)CN1CCOCC1)C(=O)N[C@@H](Cc1ccccc1)C(=O)N[C@@H](CC(C)C)C(=O)[C@@]1(C)CO1 [Carfilzomib],16.1
15,CN1CCCC1CCOC(C)(c1ccccc1)c1ccc(Cl)cc1.O=C(O)C=CC(=O)O (stereo not given) [Clemastine Fumarate] + CC(C)C[C@H](NC(=O)[C@H](CCc1ccccc1)NC(=O)CN1CCOCC1)C(=O)N[C@@H](Cc1ccccc1)C(=O)N[C@@H](CC(C)C)C(=O)[C@@]1(C)CO1 [Carfilzomib],15.5
16,CC(C)CC(NC(=O)CNC(=O)c1cc(Cl)ccc1Cl)B(O)O (stereo not given) + CC(C)C[C@H](NC(=O)[C@H](CCc1ccccc1)NC(=O)CN1CCOCC1)C(=O)N[C@@H](Cc1ccccc1)C(=O)N[C@@H](CC(C)C)C(=O)[C@@]1(C)CO1 [Carfilzomib],9.5
17,O=C(NC1CCN(CCCCC2(C(=O)NCC(F)(F)F)c3ccccc3-c3ccccc32)CC1)c1ccccc1-c1ccc(C(F)(F)F)cc1 [Lomitapide] + CC(C)C[C@H](NC(=O)[C@H](CCc1ccccc1)NC(=O)CN1CCOCC1)C(=O)N[C@@H](Cc1ccccc1)C(=O)N[C@@H](CC(C)C)C(=O)[C@@]1(C)CO1 [Carfilzomib],9.93
18,CC(C)C1=CC(=C2NNC(=O)N2c2ccc3c(ccn3C)c2)C(=O)C=C1O [Ganetespib (STA-9090)] + CC(C)C[C@H](NC(=O)[C@H](CCc1ccccc1)NC(=O)CN1CCOCC1)C(=O)N[C@@H](Cc1ccccc1)C(=O)N[C@@H](CC(C)C)C(=O)[C@@]1(C)CO1 [Carfilzomib],23.7
19,CNCCCC12CCC(c3ccccc31)c1ccccc12.Cl [Maprotiline HCl] + CC(C)C[C@H](NC(=O)[C@H](CCc1ccccc1)NC(=O)CN1CCOCC1)C(=O)N[C@@H](Cc1ccccc1)C(=O)N[C@@H](CC(C)C)C(=O)[C@@]1(C)CO1 [Carfilzomib],16
20,COC(=O)NC(C(=O)NC(Cc1ccccc1)C(O)CN(Cc1ccc(-c2ccccn2)cc1)NC(=O)C(NC(=O)OC)C(C)(C)C)C(C)(C)C (stereo not given) [Atazanavir] + CC(C)C[C@H](NC(=O)[C@H](CCc1ccccc1)NC(=O)CN1CCOCC1)C(=O)N[C@@H](Cc1ccccc1)C(=O)N[C@@H](CC(C)C)C(=O)[C@@]1(C)CO1 [Carfilzomib],24.5
